Consider 38 compounds from PubChem BioAssay (NCI).

The panel holds about 83,000 compounds, 20% with a hit somewhere; the sample as a whole holds those more often.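 The endpoint reported here, percent growth, reads 100 for growth as untreated, 0 for no net growth and -100 for all cells dead.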 Unmarked numbers belong to inactive results. Calls of active or inactive are those of the source. How the source made its calls: active means growth percent below 10; inactive means the rest.

The experiment has as its system SW-620 colon. The experiment can be described thus: NCI-60 one-dose screen, 48 h (100 = growth as untreated, 0 = no growth, -100 = all killed). As to conditions: 10 µM unless noted.
With `CN1CCN(Cc2ccc(NC(=O)c3cncc(C#Cc4cnc5ccc(OCC6(C)COC6)nn45)c3)cc2C(F)(F)F)CC1`, the growth was -44.8% (active).

On to `CC(=O)c1cc(C(=O)c2ccc(Br)cc2)n2cc(C)cc(C)c12`, for which the growth was 103%.

On to `COC(=O)C[Se]C(=O)Cc1c(C)n(C(=O)c2ccc(Cl)cc2)c2ccc(OC)cc12`, for which the growth was 62.4%.

Take `N#Cc1cccc(CN2CCC3=C(C2)C(=O)N(Cc2ccc(Cl)cc2)C2=NCCCN23)c1`: the growth was 36.1%.

Take `C=CCn1c(SCC(=O)Nc2ccc(C(=O)/C=C/c3ccc(C)cc3)cc2)nnc1-c1c[nH]c2ccccc12`: the growth is 96.9%.

For `CCCn1cnc2c(c1=N)C(c1ccc(OC)cc1)c1sc3c(CC)cccc3c1O2` (stereo not drawn), the growth is 28.4%.

Take `Cc1ccc(-c2cc3nc(C(Cl)Cl)nc(C)n3n2)cc1`: the growth is 107%.

`CCOC(=O)C(=O)CC(=O)N1C(=S)NC(=O)C1CC(C)C` (stereo not drawn): the growth was 106%.

`COc1ccc(-c2nc(C(Cl)Cl)nc3cc(-c4ccccc4)nn23)cc1`: the growth was -23.9% (active).

In the case of `CNC(=O)c1cc(-c2ccc(NS(=O)(=O)c3ccc(C)cc3)cc2)nc2cccnc12`, the growth is 107%.

As for `NC(N)=Nc1ccc(Oc2cccc(Nc3ccc(Cl)c(C(F)(F)F)c3)c2)cn1`, the growth is -69.8% (active).

For the compound `CCN1CCN(Cc2ccc(C(=O)Nc3ccc(C)c(Oc4ccc(-c5[nH]nc6ncnc(N)c56)cc4)c3)cc2C(F)(F)F)CC1`, the growth is 115%.

For the compound `COc1ccc(NC(=O)Nc2ccc3c(ccn3C(=O)c3cccc(F)c3)c2)cc1`, the growth was 60.2%.

For `CCn1c(SCC(=O)Nc2cccc(C(=O)/C=C/c3ccccc3Cl)c2)nc2ccccc2c1=O`, the growth was 72.8%.

For the compound `COc1ccc(-c2nn(-c3ccc(S(C)(=O)=O)cc3)cc2/C=N/O)cc1`, the growth is 104%.

On to `NC(N)=Nc1ccc(Oc2ccc(Nc3ccc(Cl)c(C(F)(F)F)c3)cc2)cc1`, for which the growth is 25.6%.

For the compound `COc1ccc(NC(=O)CSc2nnc(-c3ccc4nc(-c5ccc(OC)c(OC)c5)[nH]c4c3)o2)cc1OC`, the growth was 105%.

For `Cc1ccc(-n2c(/C=C3\C(=O)Nc4ccccc43)ccc2CO)cc1`, the growth was 43.3%.

Turning to `O=C(NNc1nc2cc(F)ccc2n2c(CO)ccc12)c1cnccn1`, the growth is 21.3%.

`Nc1ccccc1NC(=O)c1ccc(NC(=O)C/C=C/c2cccnc2)cn1`: the growth is 14.5%.

As for `Cn1ccnc1C(=O)/C=C/c1ccc(CNC(=O)c2c(F)c(F)c(F)c(F)c2F)cc1`, the growth is 38.2%.

Turning to `C#C[C@]1(O)CC[C@H]2[C@@H]3CC=C4c5sc(-c6cccc(O)c6)nc5CC[C@]4(C)[C@H]3CC[C@@]21C`, the growth is -52.8% (active).

For the compound `COc1cc2c(cc1OC)C(Sc1ccc(F)cc1)c1c(nc(N)c(C#N)c1N)O2` (stereo not drawn), the growth is -16.7% (active).

As for `N#Cc1cn(Cc2ccc(Cl)cc2Cl)c(C(=O)c2ccc(Br)cc2)c1N`, the growth is 98.8%.

Take `O=C(O)c1ccc(-n2cc(CNc3cc(F)c(F)c(F)c3)c(-c3cccc(F)c3)n2)cc1`: the growth was 105%.

For `CCc1cccc(NC(=O)CNc2cc(S(=O)(=O)N(C)C)cc(C)c2C)c1`, the growth was 97.6%.

As to `COc1ccc2c(c1)c(-c1cc(N)n3nc(-c4cn(C)c5ccc(OC)cc45)cc3n1)cn2C`, the growth is -20.6% (active).

Turning to `C=C(C=O)[C@@H]1CC[C@]2(COC(C)=O)CC[C@]3(C)C(CC[C@@H]4[C@@]5(C)CC[C@H](OC(C)=O)C(C)(C)[C@@H]5CC[C@]43C)[C@@H]12` (stereo partly drawn), the growth was 0.204% (active).

In the case of `COc1ccc(-c2nc3ccc(-c4nnc(SCC(=O)Nc5ccc(C(=O)/C=C/c6ccc(Cl)cc6)cc5)o4)cc3[nH]2)cc1`, the growth is 97%.

On to `COc1ccc(/C=C(\C#N)C(=O)N2c3ccccc3Sc3ccc(SC)cc32)cc1F`, for which the growth is 95.2%.

Turning to `O=C(CNc1nc(-c2cccc([N+](=O)[O-])c2)cs1)Nc1cccc(Cl)c1`, the growth was 105%.

For `CC1(C)CC[C@]23CC[C@]4(C)[C@H](CC[C@@H]5[C@@]6(C)CCCN(CO)C(C)(C)[C@@H]6CC[C@]54C)[C@H]2[C@H]1OC3`, the growth was 9.58% (active).

Consider `C=C(C=O)[C@@H]1CC[C@]2(C)[C@H](CC=C3[C@H]4[C@@H](C)[C@H](C)CC[C@]4(C(=O)OC)CC[C@]32C)[C@@]1(C)CCC#N`, for which the growth was 0.12% (active).

Consider `CN(C)C(=O)c1cc(-c2ccc3ncnc(NCc4ccccc4)c3c2)cnc1N`, for which the growth is 102%.

For the compound `O=S(=O)(NCCCNc1nccc(-c2[nH]c(-c3ccccc3)nc2-c2ccc(Cl)c(O)c2)n1)c1cccc2ccccc12`, the growth was 34.1%.

On to `Nc1ccccc1NC(=O)c1ccc(NC(=O)C/C=C/c2cccnc2)cc1`, for which the growth is 15.7%.

In the case of `COc1cc(-c2nc(SCCC(C)C)nc(NNC(=O)c3ccncc3)c2C#N)cc(OC)c1OC`, the growth was 110%.

Regarding `O=C(NNc1nc2cc(F)c(F)cc2n2cccc12)c1cnccn1`, the growth is 27.4%.
